Experimental data from PubChem BioAssay AID2427 (National Center for Advancing Translational Sciences (NCATS), 2010).
Calls of active or inactive are those of the source.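 How the source made its calls: active means melting temperature shift above 3 C; inconclusive means shift above 1 C but not above 3 C; inactive means the rest.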

Target: 15-hydroxyprostaglandin dehydrogenase [NAD(+)] (Homo sapiens) (UniProt P15428)
Experiment: Thermal Shift Assay for Inhibitors of HPGD (15-Hydroxyprostaglandin Dehydrogenase)
Conditions: Recombinant HPGD thermal shift, SYPRO orange DSF, at 250 µM, stronger effect = higher value
Protocol: Assay Overview: Human 15-Hydroxyprostaglandin dehydrogenase (HPGD) catalyzes the inactivation of prostaglandin E2, and plays a major role in cancer biology by antagonizing the oncogenic potential of cyclooxygenase type 2 (COX2). Studies to assess the stability of human 15-PGDH in presence of compounds was performed as described (Niesen et al., 2007) with variations. References 1. Myung SJ, Rerko RM, Yan M, Platzer P, Guda K, Dotson A, Lawrence E, Dannenberg AJ, Lovgren AK, Luo G, Pretlow TP, Newman RA, Willis J, Dawson D, Markowitz SD. 15-Hydroxyprostaglandin dehydrogenase is an in vivo suppressor of colon tumorigenesis. Proc Natl Acad Sci U S A. 2006 Aug 8;103(32):12098-102. 2. Yan M, Rerko RM, Platzer P, Dawson D, Willis J, Tong M, Lawrence E, Lutterbaugh J, Lu S, Willson JK, Luo G, Hensold J, Tai HH, Wilson K, Markowitz SD. 15-Hydroxyprostaglandin dehydrogenase, a COX-2 oncogene antagonist, is a TGF-beta-induced suppressor of human gastrointestinal cancers. Proc Natl Acad Sci U S A. 2004 Dec 14;101(50):17468-73. 3. […]
HPGD was diluted to a final assay concentration of 1 uM in 100 mM Tris buffer, pH 8.0, containing 0.01% Tween-20 and 1:1000 SYPRO orange dye. […] Heat denaturation curves were recorded using a RT-PCR instrument (Mx3005p, Agilent) applying a temperature gradient of 2 degree C/min. […]

15-hydroxyprostaglandin dehydrogenase [NAD(+)] (Homo sapiens), sequence (P15428 whole entry, looked up): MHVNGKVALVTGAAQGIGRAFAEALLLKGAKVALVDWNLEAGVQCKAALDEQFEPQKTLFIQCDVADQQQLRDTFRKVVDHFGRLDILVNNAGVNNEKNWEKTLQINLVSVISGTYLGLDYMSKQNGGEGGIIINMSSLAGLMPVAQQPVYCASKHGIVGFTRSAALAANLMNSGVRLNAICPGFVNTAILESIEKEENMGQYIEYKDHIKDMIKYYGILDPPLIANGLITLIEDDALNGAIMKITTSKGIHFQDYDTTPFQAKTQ

O=P1(Nc2ccc(F)cc2)COc2ccccc2OC1
thermal shift (delta Tm): 0.5 C (inactive)
thermal shift (delta Tm) (measured here: delta Tm with NADH cofactor): 3.3 C
